Test systems include STK36; STK39; SYK; SgK110; TAOK1; TAOK2; TAOK3; TBK1; TEC.
Holding throughout (conditions): concentration: 1 μM,replicates: in singlicate; n = 1
Another test relates to T1, TAK1.
T1 construct: gene MAP3K7
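Note: KINOMEscan kinase panel screen.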

For `COC(=O)c1cccc(NC(=O)NC2CCN(c3ccnc(Nc4cc(OC)c(OC)c(OC)c4)n3)C2)c1` (stereo not drawn) [GSK1379767], the “%Inh” value is recorded as 0% in the test on STK36; 5% in the test on STK39; 34% in the test with SYK; 0% in the test with SgK110; 12% with TAK1; 0% with TAOK1. Also, the “%Inh” value with TAOK2 is given as 0%; in the test on TAOK3 it was 0%; with TBK1 it was 32%; in the test with TEC, 0%.

With `O=C(Nc1cccc(Oc2ccc3nccn3n2)c1)Nc1cccc(C(F)(F)F)c1`, the “%Inh” value in the test on STK36 is 0%; with STK39 it was 0%; in the test on SYK it was 0%; with SgK110, 16%; in the test with TAK1, 0%; with TAOK1, 0%. Also, the “%Inh” value with TAOK2 was 0%; with TAOK3 it was 0%; with TBK1, 8%; with TEC, 0%.

On to `COc1cccc(OC)c1C(=O)Nc1cccc(-c2nn3ccccc3c2-c2ccnc(Nc3cccc(F)c3)n2)c1` [GSK361065], for which the “%Inh” value with STK36 is given as 92%; with STK39, 11%; in the test with SYK, 3%; in the test with SgK110, 16%; in the test on TAK1, 16%; in the test with TAOK1, 62%. The “%Inh” value in the test with TAOK2 is 15%; in the test on TAOK3, 60%; in the test on TBK1 it was 61%; in the test on TEC it was 26%.

As for `Cc1ccc2c(-c3ccnc(Nc4ccc(C(F)(F)F)cc4)n3)cnn2n1` [GW819776], the “%Inh” value in the test on STK36 is recorded as 9%; with STK39, 6%; in the test on SYK it was 42%; with SgK110, 20%; with TAK1, 2%; with TAOK1, 1%. In addition, the “%Inh” value amounted to 23% in the test on TAOK2, 0% with TAOK3, 48% with TBK1 and 9% in the test on TEC.

With `CNC(=O)c1ccccc1Nc1nc(Nc2cccc(CS(C)(=O)=O)c2)ncc1C.O=CO` [GSK1520489], the “%Inh” value in the test with STK36 is given as 65%; with STK39, 15%; in the test with SYK, 70%; in the test with SgK110 it was 100%; with TAK1, 96%; in the test with TAOK1, 72%. Further, the “%Inh” value in the test on TAOK2 was determined as 15%; in the test with TAOK3, 52%; in the test with TBK1, 44%; with TEC, 99.9%.

`COC(=O)c1cccc(NC(=O)NC2CCN(c3ccnc(NCc4ccc(F)cc4)n3)CC2)c1` [GSK1379860]: the “%Inh” value is reported as 0% with STK36; 0% with STK39; 25% in the test with SYK; 0% with SgK110; 0% with TAK1; 0% in the test on TAOK1. The “%Inh” value was 0% in the test with TAOK2, 0% in the test with TAOK3, 0% in the test with TBK1 and 15% with TEC.

Take `N#Cc1cccc(C(=O)NC2CCN(c3ccnc(Nc4ccc(F)cc4)n3)C2)c1` (stereo not drawn) [GSK1379708]: the “%Inh” value in the test on STK36 was determined as 0%; in the test on STK39, 0%; in the test on SYK it was 27%; in the test on SgK110, 5%; in the test on TAK1, 0%; in the test with TAOK1 it was 0%. Also, the “%Inh” value with TAOK2, in the test on TAOK3, in the test on TBK1 and in the test on TEC was 0% in each case.

For the compound `Cn1ccc2ncnc(Oc3ccc(NC(=O)Nc4cc(C(C)(C)C)on4)c(Cl)c3)c21`, the “%Inh” value with STK36 was determined as 0%; in the test with STK39, 23%; in the test with SYK it was 0%; in the test with SgK110, 27%; in the test with TAK1, 81%; with TAOK1, 0%. Further, the “%Inh” value is on record as 0% with TAOK2, 0% in the test on TAOK3, 28% with TBK1 and 9% with TEC.

For the compound `CCn1c(-c2nonc2N)nc2cncc(Br)c21` [SB-738004], the “%Inh” value in the test with STK36 came to 0%; in the test on STK39, 21%; with SYK it was 8%; in the test on SgK110 it was 0%; in the test on TAK1 it was 68%; with TAOK1 it was 46%. For the same compound, the “%Inh” value in the test with TAOK2 was 1%; in the test with TAOK3 it was 1%; in the test with TBK1 it was 16%; in the test with TEC, 0%.

Take `COc1cc2c(Nc3ccc(NC(=O)c4ccccc4)cc3)ncnc2cc1OCCCN1CCOCC1` [GSK301329]: the “%Inh” value in the test on STK36 is given as 0%; in the test on STK39 it was 0%; in the test on SYK it was 7%; in the test with SgK110, 0%; in the test on TAK1 it was 0%; with TAOK1, 0%. Also, the “%Inh” value in the test with TAOK2, in the test with TAOK3, in the test on TBK1 and in the test on TEC was 0% throughout.

Turning to `CS(=O)c1ccc(-c2coc3ccc(-c4n[nH]c(=O)o4)cc23)cc1` (stereo not drawn), the “%Inh” value turned out to be 0% in the test with STK36; 19% with STK39; 0% in the test on SYK; 0% in the test with SgK110; 30% with TAK1; 0% in the test on TAOK1. Moreover, the “%Inh” value turned out to be 3% in the test with TAOK2, 0% in the test on TAOK3, 20% in the test with TBK1 and 0% with TEC.

As to `COc1cccc(C2=C(Nc3cccc(Cl)c3)C(=O)NC2=O)c1` [SB-341556], the “%Inh” value is 0% with STK36; 8% in the test with STK39; 3% in the test on SYK; 0% in the test with SgK110; 3% in the test on TAK1; 21% in the test on TAOK1. Moreover, the “%Inh” value with TAOK2 stood at 0%; in the test with TAOK3 it was 23%; in the test on TBK1, 2%; in the test with TEC, 0%.

In the case of `CN(c1ccc2c(c1)nc(NCc1ccc(F)cc1)n2C)c1ccnc(Nc2ccc(CS(C)(=O)=O)cc2)n1.Cl` [GW813244], the “%Inh” value with STK36 was 7%; with STK39, 0%; in the test on SYK it was 73%; in the test with SgK110, 8%; in the test on TAK1, 19%; in the test with TAOK1, 0%. Also, the “%Inh” value was determined as 61% with TAOK2, 3% with TAOK3, 54% with TBK1 and 25% in the test with TEC.

In the case of `Cl.Nc1n[nH]c2cc(-c3ccccn3)ccc12` [GSK2189892], the “%Inh” value with STK36 stood at 0%; in the test with STK39, 0%; in the test with SYK, 7%; in the test with SgK110, 0%; in the test on TAK1, 2%; in the test with TAOK1, 0%. Besides, the “%Inh” value was 0% with TAOK2, 0% in the test with TAOK3, 6% in the test with TBK1 and 0% in the test on TEC.

As for `O=c1[nH]cc(-c2ccc(O)cc2)c2sc(-c3ccncc3)cc12` [GSK1033723], the “%Inh” value with STK36 was found to be 26%; with STK39, 6%; with SYK, 26%; in the test on SgK110 it was 0%; in the test with TAK1, 11%; in the test on TAOK1, 14%. Also, the “%Inh” value with TAOK2 amounted to 0%; in the test with TAOK3 it was 0%; with TBK1, 19%; in the test on TEC it was 0%.
